Bioassay records (PubChem)
Sampled rows, rich in hits. Any-hit rate of the full collection: about 3.6%.
mTORC1 inh: mTORC1 pathway inhibition measured by phospho-rpS6. Tsc2-/- p53-/- MEF, phospho-rpS6 immunofluorescence/PI, 24 h. Potency, µM (top dose mostly 38.3 µM), for inactives: at the top dose activity change, negative = inhibition, most hits filed as inhibitors. 44,000 compounds, 0.78% hits. AID 493208;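 also: potency is read from the fitted curve at half-maximal effect; plate controls were DMSO for no effect and rapamycin for full effect; nearly all actives have a fitted effect of over 50% in size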
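Read-out: phospho-S6 Alexa-488 intensity over PI intensity per well, scored as % active cells using thresholds from rapamycin (7.5 nM) and DMSO controls. Tsc2-/-, p53-/- MEFs exposed to compound for 24 h; PI cell count recorded as viability.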
NTMT1 inh: inhibitors of human N-terminal methyltransferase NTMT1; 59,000 compounds, 2.5% hits; Q9BV86; NTMT1 MTase-Glo SAH luminescence, purified enzyme; Potency, µM (top dose mostly 114 µM), without a hit: top-dose activity change, negative = inhibition, hits mostly inhibitors;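 also: potency is read from the fitted curve at half-maximal effect; plate controls were DMSO vehicle for no effect and no enzyme for full effect; nearly all actives have a fitted effect of over 65% in size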
Target sequence (Q9BV86 whole entry, looked up): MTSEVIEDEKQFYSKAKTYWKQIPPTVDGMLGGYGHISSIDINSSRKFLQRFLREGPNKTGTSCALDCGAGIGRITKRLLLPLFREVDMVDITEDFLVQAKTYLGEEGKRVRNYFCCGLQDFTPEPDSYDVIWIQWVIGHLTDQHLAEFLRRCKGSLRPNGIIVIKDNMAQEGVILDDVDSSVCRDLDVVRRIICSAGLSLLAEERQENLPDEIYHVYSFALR
GALC G270D act: galactocerebrosidase G270D activity enhancement, cell-based; 145M-Twi-hGALC-G270D cells (Twitcher mouse brain line with human GALC G270D), HMU-beta-Gal fluorescence, 48 h; 45,000 compounds, 0.1% hits; Potency, µM (titrated, usually from 57.5 µM), hits mostly activators; also: potency is read from the fitted curve at half-maximal effect; 0% is about no effect; nearly all actives have a fitted effect of over 65% in size
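Fluorescence readout: HMU-β-gal cleavage by mutant GALC (0.1 mM final, citrate/phosphate pH 5.2 with 1 mg/mL taurocholate), stopped with carbonate/bicarbonate plus Triton X-100. Cells: murine Twitcher 145M-Twi expressing human G270D GALC; qHTS for activators.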
SKOV3 invasion: ovarian cancer metastasis inhibition, 3D TME model; Potency, µM (doses to about 45.8 µM), for the others: at the highest dose activity change, negative = inhibition, most hits filed as inhibitors; 46,000 compounds, 0.1% hits; AID 1963576; SKOV3ip1-GFP adhesion/invasion on 3D omental model, fluorescence;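 also: potency is read from the fitted curve at half-maximal effect; plate controls were DMSO wells for no effect and tomatine positive control wells for full effect; nearly all actives have a fitted effect of over 65% in size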
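A 3D layer of primary human omental fibroblasts, mesothelial cells, fibronectin and collagen I, grown 48 hr, received SKOV3ip1-GFP cells in serum-free medium plus compounds at 0.36-46 umol/L. After 2 hr RT and 16 hr 37 C, fixed adherent GFP cells were counted; normalized to DMSO and tomatine.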
S16 F2sN tox: toxic to S16 Pmp22-F2sN Schwann cells; S16 Pmp22-F2sN Schwann cells viability, CellTiter-Glo, 24 h; Potency, µM (doses to about 57.5 µM), for inactives: top-dose activity change, negative = cytotoxicity, most hits filed as cytotoxic; 43,000 compounds, 0.48% hits; also: potency is read from the fitted curve at half-maximal effect; % is scaled to controls: 0 for no effect and ±100 for the full control effect; nearly all actives have a fitted effect of over 65% in size
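CellTiter-Glo counter-screen, qHTS, 1536-well. Cells: S16(c9) Pmp22-F2sN, 500-1,000/well in DMEM + 10% FBS. Cpd 23 nL pin transfer, 24 h, 37C/5% CO2. Read: luminescence, CCD imager.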
PMP22 txn prim: modulates PMP22 transcription in S16 Schwann cells | AID 1508649 | Potency, µM (top dose mostly 57.5 µM), for the others: at the highest dose activity change, negative = inhibition, hits mostly inhibitors | S16 Pmp22-F2sN Schwann cells (luciferase reporters placed in the Pmp22 gene), FLuc/NLuc coincidence luminescence, 24 h | 43,000 compounds, 2% hits; active = clear falling dose curves in both reporters; inconclusive = both reporters move, but less clearly or upward; inactive = either reporter flat; the % is the NLuc reporter signal; also: potency is read from the fitted curve at half-maximal effect; % is scaled to controls: 0 for no effect and ±100 for the full control effect
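Transcriptional readout in edited S16(c9) cells: two luciferases reported from the Pmp22 locus, measured in turn after 24 h compound incubation.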
NLuc saturating: inhibits NanoLuc at saturating substrate, PMP22 counter-screen. shares compounds with PMP22 txn prim. 690 compounds, 4% hits. Secreted NLuc enzyme (filtered S16 cell medium), Nano-Glo luminescence. Potency, µM (top dose mostly 57.5 µM), for the others: at the highest dose activity change, negative = inhibition, hits mostly inhibitors; also: potency is read from the fitted curve at half-maximal effect; % is scaled to controls: 0 for no effect and ±100 for the full control effect
NLuc Km counter: NanoLuc inhibition at Km substrate, PMP22 artifact check. shares compounds with PMP22 txn prim. secreted NLuc enzyme, coelenterazine luminescence, Km conditions. Potency, µM (top dose mostly 57.5 µM), without a hit: at the top dose activity change, negative = inhibition, hits mostly inhibitors. 690 compounds, 5% hits. AID 1508639; also: potency is read from the fitted curve at half-maximal effect; % is scaled to controls: 0 for no effect and ±100 for the full control effect
FLuc counter: counter-screen for PMP22 expression modulators: firefly luciferase inhibition. Potency, µM (highest dose often 57.5 µM), inactives show at the top dose activity, negative = inhibition, usual class: inhibitors. 690 tested, under 10 active. purified P. pyralis FLuc, luminescence, 10 min. shares compounds with PMP22 txn prim; also: % of control where 0% means no effect
Target sequence (P08659 whole entry, looked up): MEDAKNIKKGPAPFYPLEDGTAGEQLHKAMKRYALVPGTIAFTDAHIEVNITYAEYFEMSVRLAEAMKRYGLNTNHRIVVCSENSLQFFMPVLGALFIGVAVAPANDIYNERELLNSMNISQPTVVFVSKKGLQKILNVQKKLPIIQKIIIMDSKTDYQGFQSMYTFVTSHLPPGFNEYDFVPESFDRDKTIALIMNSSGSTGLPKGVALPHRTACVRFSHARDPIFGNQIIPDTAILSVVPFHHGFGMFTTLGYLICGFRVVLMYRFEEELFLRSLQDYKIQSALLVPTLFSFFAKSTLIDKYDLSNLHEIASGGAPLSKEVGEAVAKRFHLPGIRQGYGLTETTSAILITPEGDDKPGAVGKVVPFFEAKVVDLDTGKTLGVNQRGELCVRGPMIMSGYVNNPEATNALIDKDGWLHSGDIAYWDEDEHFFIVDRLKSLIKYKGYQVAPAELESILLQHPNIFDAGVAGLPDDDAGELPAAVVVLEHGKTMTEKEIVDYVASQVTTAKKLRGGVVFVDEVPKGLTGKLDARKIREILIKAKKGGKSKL
S16 F2sN tox cnf: S16 Schwann cell cytotoxicity, confirmatory. shares compounds with PMP22 txn prim. S16 Schwann cells viability, CellTiter-Glo ATP luminescence, 24 h. Potency, µM (doses to about 57.5 µM), for the others: top-dose activity change, negative = viability loss, most hits filed as cytotoxic. 690 compounds, 7% hits. AID 1508641; also: potency is read from the fitted curve at half-maximal effect; % is scaled to controls: 0 for no effect and ±100 for the full control effect
PMP22 txn conf: PMP22 transcription modulation, confirmatory; 690 compounds, 22% hits; shares compounds with PMP22 txn prim; S16 Schwann cells Pmp22-F2sN, dual luciferase, 24 h; Potency, µM (top dose mostly 57.5 µM), inactives show at the top dose activity change, negative = inhibition, most hits filed as inhibitors; active = clear falling dose curves in both reporters; inconclusive = both reporters move, but less clearly or upward; inactive = either reporter flat; the % is the FLuc reporter signal; also: potency is read from the fitted curve at half-maximal effect
PMP22 HiBiT cnf: rat PMP22 protein level modulation, confirmatory; shares compounds with PMP22 txn prim; S16 Schwann cells Pmp22-HiBiT, luminescence, 48 h; Potency, µM (series often up to 27.9 µM), for inactives: top-dose activity change, negative = inhibition, usual class: inhibitors; 95 tested, under 10 active
CLK4 inh: confirmation of human CLK4 kinase inhibitors, SAR round 2. shares compounds with NTMT1 inh. recombinant Clk4, Kinase-Glo ATP luminescence, 4.5 h. Potency, µM (doses to about 76.9 µM), without a hit: top-dose activity, negative = inhibition, hits mostly inhibitors. 90 compounds, 90% hits. AID 493204
NNMT inh: blocks human NNMT methyltransferase; shares compounds with NTMT1 inh; NNMT MTase-Glo luminescence, SAH detection; Potency, µM (doses to about 57.1 µM), without a hit: at the highest dose activity, negative = inhibition, hits mostly inhibitors; 120 compounds, 10% hits
Numbers without * were called inactive; i = inactive; ? = inconclusive; nt = no result given; [ ] = dose if it differs, or a comment. Unless noted, calls follow the shape of the dose curve; as a rule, active = well fitted curve in the direction sought with a large enough effect; inconclusive = small, poorly fitted or top-dose-only effect, or another doubt; inactive = no such curve, though single readings can be large; an effect the other way counts as inactive or inconclusive.

SMILES	mTORC1 inh	NTMT1 inh	GALC G270D act	SKOV3 invasion	S16 F2sN tox	PMP22 txn prim	NLuc saturating	NLuc Km counter	FLuc counter	S16 F2sN tox cnf	PMP22 txn conf	others
NC(=O)[C@@H](CCC(F)(F)F)N(Cc1ccc(-c2ncon2)cc1F)S(=O)(=O)c1ccc(Cl)cc1	nt	1%	nt	-17%	nt	nt	nt	nt	nt	nt	nt
CCc1ccc2nc(N3CCC(C(=O)NCCC(C)C)CC3)sc2c1	0%	-10%	i	-4%	1%	?	nt	nt	nt	nt	nt
Cc1ccc(C(=O)NC(c2ccco2)c2cc(Cl)c3cccnc3c2O)cc1 (stereo not given)	nt	12%	nt	nt	nt	nt	nt	nt	nt	nt	nt
Cc1ccc(NC(=O)CSc2nc3n[nH]c(C)c3c(=N)n2-c2ccccc2C)cc1C	-4%	-5%	i	-7%	-2%	17µM*	?	?	8%	-10%	-39%
Cc1ccc(S(=O)(=O)Nc2ccccc2N2CCCCC2)s1	nt	5%[57.5 µM]	nt	nt	nt	nt	nt	nt	nt	nt	nt
Fc1ccccc1Nc1c2c(nc3ccccc13)CCC2	3%	?	i	-4%	-4%	?	nt	nt	nt	nt	nt
COc1c2ccoc2nc2c(OC)c(O[C@@H]3O[C@@H](C)[C@H](O)[C@@H](O[C@@H]4O[C@H](CO)[C@@H](O)[C@H](O)[C@H]4O)[C@H]3OC(C)=O)ccc12	nt	13%[12.6 µM]	nt	nt	nt	nt	nt	nt	nt	nt	nt
Cc1ccccc1NC(=O)c1ccc(F)c(S(=O)(=O)N(C)C2CCCCC2)c1	0%	-3%	i	-5%	-14%	5µM*	-17%	?	3%	-5%	-27%
CC(NC(=O)c1cccc(Nc2nc3ccccc3n3nnnc23)c1)c1ccccc1 (stereo not given)	-15%	?	i	-8%	?	11µM*	-1%	5%	4%	17µM*	?
Cc1cccc(NC(=O)c2cnn(-c3ccccc3)c2-n2cccc2)c1C	1%	-3%	i	-3%	-19%	13µM*	19µM*	15µM*	0%	-21%	-24%
CC(=O)NC1C(OC(C)(C)C2CCC3(C)C=C(C4CCC5C4(C)CC(O)C4OC(C(C)(C)O)CCC45C)CCC3O2)OC(CO)C(O)C1O (stereo not given)	nt	-1%[12.6 µM]	nt	nt	nt	nt	nt	nt	nt	nt	nt
C=Cc1cc(O)cc2nc(-c3ccc(O)c(F)c3)oc12	nt	13µM*	nt	nt	nt	nt	nt	nt	nt	nt	nt	NNMT inh=?
CCn1cc(C(=O)NCCc2ccc(OC)c(OC)c2)c(=O)c2cc(S(=O)(=O)N3CCCCCC3)ccc21	1%	1%	i	6%	?	?	?	?	-10%	-3%	-54%
C[C@]1(C(=O)N(CCCC(=O)O)Cc2cccc(Cl)c2)CCN1C(=O)c1csc2ccccc12	nt	3%	nt	nt	nt	nt	nt	nt	nt	nt	nt
CCC(=O)N1CCc2cc(Br)cc(S(=O)(=O)N3CCC(C(=O)NC(C)(C)C)CC3)c21	-1%	-7%	i	i	17%	-34%	-17%	-3%	-12%	-2%	-6%
CCOc1cc(C(Nc2cc(C)ccn2)c2ccc3cccnc3c2O)ccc1OC (stereo not given)	?	4%	i	i	?	10µM*	?	17µM*	-1%	?	?
CCSc1ncc(Cl)c(C(=O)N2CCN(c3ccc(OC)cc3)CC2)n1	6%	-23%	i	2%	?	2%	nt	nt	nt	nt	nt
Cc1cccc(/C=C(\C#N)c2nc3ccccc3c(=O)[nH]2)c1	-3%	16%	i	11%	0%	11µM*	?	?	-5%	?	5%
CCC1=Nc2cc(C(=O)NCCCOC)ccc2Sc2ccc(Br)cc21	?	6%	i	i	1%	1.3µM*	-11%	-5%	8%	?	?	PMP22 HiBiT cnf=?
